According to PMC5540273 (PLoS ONE, 2017):
Values joined by “and” are separate entries in the source; they are usually repeats but may differ in a detail not shown here. Equal entries are not always repeated. Where two headings read alike, the source gives them in different places.

Legend:
MRCKA = conditions: concentration: 1 μM, replicates: in singlicate, n = 1
MRCKB = tested on: T1, MRCKB; conditions: concentration: 1 μM, replicates: in singlicate; n = 1
T1 construct: gene CDC42BPB

MST1R = conditions: concentration: 1 μM, replicates: in singlicate, n = 1
MST1 = tested on: T2, MST1; conditions: concentration: 1 μM, replicates: in singlicate; n = 1
T2 construct: gene STK4

MST2 = tested on: T3, MST2; conditions: concentration: 1 μM, replicates: in singlicate, n = 1
T3 construct: gene STK3

MST3 = tested on: T4, MST3; conditions: concentration: 1 μM, replicates: in singlicate; n = 1
T4 construct: gene STK24

MST4 = conditions: concentration: 1 μM, replicates: in singlicate; n = 1
MTOR = conditions: concentration: 1 μM, replicates: in singlicate, n = 1
MUSK = conditions: concentration: 1 μM, replicates: in singlicate; n = 1
MYLK2 = conditions: concentration: 1 μM, replicates: in singlicate; n = 1
MYLK4 = conditions: concentration: 1 μM, replicates: in singlicate, n = 1
MYLK = conditions: concentration: 1 μM, replicates: in singlicate, n = 1
MYO3A = conditions: concentration: 1 μM, replicates: in singlicate, n = 1
MYO3B = conditions: concentration: 1 μM, replicates: in singlicate; n = 1
NDR1 = tested on: T5, NDR1; conditions: concentration: 1 μM, replicates: in singlicate, n = 1
T5 construct: gene STK38

NDR2 = conditions: concentration: 1 μM, replicates: in singlicate, n = 1
NEK10 = conditions: concentration: 1 μM, replicates: in singlicate; n = 1
NEK11 = conditions: concentration: 1 μM, replicates: in singlicate, n = 1
NEK1 = conditions: concentration: 1 μM, replicates: in singlicate; n = 1
NEK2 = conditions: concentration: 1 μM, replicates: in singlicate, n = 1
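Further: KINOMEscan kinase panel screen.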

Fc1cccc(COc2ccc(Nc3ncnc4nn5ccccc5c34)cc2Cl)c1 [GW689066]
%Inh (MRCKA): 0% | %Inh (MRCKB): 0% | %Inh (MST1R): 6% | %Inh (MST1): 0% | %Inh (MST2): 0% | %Inh (MST3): 0% | %Inh (MST4): 0% | %Inh (MTOR): 3% | %Inh (MUSK): 0% | %Inh (MYLK2): 0% | %Inh (MYLK4): 0% | %Inh (MYLK): 0% | %Inh (MYO3A): 18% | %Inh (MYO3B): 0% | %Inh (NDR1): 55% | %Inh (NDR2): 0% | %Inh (NEK10): 0% | %Inh (NEK11): 11% | %Inh (NEK1): 0% | %Inh (NEK2): 0%

COC(=O)c1c(-c2ccccc2)c2cc(Cl)ccc2c(=O)n1Cc1ccc(S(C)(=O)=O)cc1
%Inh (MRCKA): 0% | %Inh (MRCKB): 0% | %Inh (MST1R): 24% | %Inh (MST1): 1% | %Inh (MST2): 18% | %Inh (MST3): 7% | %Inh (MST4): 0% | %Inh (MTOR): 0% | %Inh (MUSK): 0% | %Inh (MYLK2): 0% | %Inh (MYLK4): 5% | %Inh (MYLK): 34% | %Inh (MYO3A): 0% | %Inh (MYO3B): 0% | %Inh (NDR1): 0% | %Inh (NDR2): 0% | %Inh (NEK10): 13% | %Inh (NEK11): 0% | %Inh (NEK1): 0% | %Inh (NEK2): 83%

COc1cc2ncnc(Nc3ccc(OCc4ccccc4Br)c(Cl)c3)c2cc1OC.Cl [GI261590]
%Inh (MRCKA): 23% | %Inh (MRCKB): 0% | %Inh (MST1R): 48% | %Inh (MST1): 10% | %Inh (MST2): 0% | %Inh (MST3): 0% | %Inh (MST4): 0% | %Inh (MTOR): 24% | %Inh (MUSK): 12% | %Inh (MYLK2): 0% | %Inh (MYLK4): 0% | %Inh (MYLK): 10% | %Inh (MYO3A): 38% | %Inh (MYO3B): 0% | %Inh (NDR1): 0% | %Inh (NDR2): 0% | %Inh (NEK10): 25% | %Inh (NEK11): 0% | %Inh (NEK1): 0% | %Inh (NEK2): 0%

CS(=O)(=O)CCNCc1nc(-c2ccc3ncnc(Nc4ccc(OCc5cccc(F)c5)c(Cl)c4)c3c2)cs1.Cl [GW583340]
%Inh (MRCKA): 0% | %Inh (MRCKB): 0% | %Inh (MST1R): 38% | %Inh (MST1): 0% | %Inh (MST2): 8% | %Inh (MST3): 15% | %Inh (MST4): 0% | %Inh (MTOR): 4% | %Inh (MUSK): 0% | %Inh (MYLK2): 0% | %Inh (MYLK4): 4% | %Inh (MYLK): 1% | %Inh (MYO3A): 34% | %Inh (MYO3B): 0% | %Inh (NDR1): 0% | %Inh (NDR2): 15% | %Inh (NEK10): 0% | %Inh (NEK11): 0% | %Inh (NEK1): 0% | %Inh (NEK2): 16%

CC(C)(C)c1ccc(-n2cnc3c(N)ncnc32)cc1 [SKF-97263]
%Inh (MRCKA): 0% | %Inh (MRCKB): 3% | %Inh (MST1R): 17% | %Inh (MST1): 13% | %Inh (MST2): 18% | %Inh (MST3): 0% | %Inh (MST4): 0% | %Inh (MTOR): 15% | %Inh (MUSK): 0% | %Inh (MYLK2): 0% | %Inh (MYLK4): 3% | %Inh (MYLK): 8% | %Inh (MYO3A): 1% | %Inh (MYO3B): 8% | %Inh (NDR1): 0% | %Inh (NDR2): 0% | %Inh (NEK10): 0% | %Inh (NEK11): 0% | %Inh (NEK1): 0% | %Inh (NEK2): 0%

COc1ccc(-c2nc3n(c2-c2ccncc2)CCC3)cc1 [SKF-104493]
%Inh (MRCKA; 1 µM): 0% and 2% | %Inh (MRCKB): 0% | %Inh (MST1R; 1 µM): 19% and 14% | %Inh (MST1): 0% | %Inh (MST2; 1 µM): 4% and 16% | %Inh (MST3): 0% | %Inh (MST4): 0% | %Inh (MTOR; 1 µM): 0% and 11% | %Inh (MUSK): 3% | %Inh (MYLK2): 0% | %Inh (MYLK4; 1 µM): 0% and 12% | %Inh (MYLK; 1 µM): 14% and 8% | %Inh (MYO3A; 1 µM): 7% and 25% | %Inh (MYO3B): 0% | %Inh (NDR1; 1 µM): 22% and 13% | %Inh (NDR2; 1 µM): 16% and 10% | %Inh (NEK10): 0% | %Inh (NEK11; 1 µM): 42% and 13% | %Inh (NEK1): 0% | %Inh (NEK2; 1 µM): 0% and 4%

Cl.Fc1ccccc1COc1ccc(Nc2ncnc3ccc(-c4nnc(C(F)(F)F)o4)cc23)cc1Cl [GW424170]
%Inh (MRCKA): 7% | %Inh (MRCKB): 0% | %Inh (MST1R): 18% | %Inh (MST1): 0% | %Inh (MST2): 0% | %Inh (MST3): 0% | %Inh (MST4): 0% | %Inh (MTOR): 0% | %Inh (MUSK): 0% | %Inh (MYLK2): 0% | %Inh (MYLK4): 0% | %Inh (MYLK): 0% | %Inh (MYO3A): 0% | %Inh (MYO3B): 0% | %Inh (NDR1): 0% | %Inh (NDR2): 16% | %Inh (NEK10): 0% | %Inh (NEK11): 0% | %Inh (NEK1): 0% | %Inh (NEK2): 0%

O=C(Nc1ccccc1F)NC1CCN(c2ccnc(Nc3ccc(F)cc3)n2)C1 (centres unmarked) [GSK1379722]
%Inh (MRCKA): 15% | %Inh (MRCKB): 0% | %Inh (MST1R): 38% | %Inh (MST1): 0% | %Inh (MST2): 0% | %Inh (MST3): 0% | %Inh (MST4): 0% | %Inh (MTOR): 17% | %Inh (MUSK): 2% | %Inh (MYLK2): 12% | %Inh (MYLK4): 0% | %Inh (MYLK): 0% | %Inh (MYO3A): 2% | %Inh (MYO3B): 0% | %Inh (NDR1): 12% | %Inh (NDR2): 0% | %Inh (NEK10): 22% | %Inh (NEK11): 2% | %Inh (NEK1): 0% | %Inh (NEK2): 0%

OCCOCCn1ccc2ncnc(Nc3ccc(Oc4cccc(Cl)c4)c(Cl)c3)c21
%Inh (MRCKA): 0% | %Inh (MRCKB): 0% | %Inh (MST1R): 0% | %Inh (MST1): 0% | %Inh (MST2): 0% | %Inh (MST3): 0% | %Inh (MST4): 0% | %Inh (MTOR): 46% | %Inh (MUSK): 0% | %Inh (MYLK2): 0% | %Inh (MYLK4): 0% | %Inh (MYLK): 0% | %Inh (MYO3A): 0% | %Inh (MYO3B): 0% | %Inh (NDR1): 30% | %Inh (NDR2): 0% | %Inh (NEK10): 0% | %Inh (NEK11): 0% | %Inh (NEK1): 0% | %Inh (NEK2): 0%

Cc1cc(N2CCC(NS(=O)(=O)c3ccc(F)cc3)CC2)nc(Nc2cccc(C#N)c2)n1.O=C(O)C(F)(F)F [GSK1653537]
%Inh (MRCKA): 0% | %Inh (MRCKB): 0% | %Inh (MST1R): 17% | %Inh (MST1): 8% | %Inh (MST2): 0% | %Inh (MST3): 7% | %Inh (MST4): 0% | %Inh (MTOR): 6% | %Inh (MUSK): 8% | %Inh (MYLK2): 0% | %Inh (MYLK4): 0% | %Inh (MYLK): 0% | %Inh (MYO3A): 0% | %Inh (MYO3B): 0% | %Inh (NDR1): 0% | %Inh (NDR2): 0% | %Inh (NEK10): 1% | %Inh (NEK11): 0% | %Inh (NEK1): 55% | %Inh (NEK2): 0%
